ChEMBL document CHEMBL1961873, “Compounds: GSK PKIS; Assays: Nanosyn kinase panel” (2012)

Assays:
[1] = biological target: Tyrosine-protein kinase CSK (Homo sapiens) (UniProt P41240); settings: at 1 µM;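 further: each value is an averaged inhibition reading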
[2] = biological target: T1, Discoidin domain-containing receptor 2 (Homo sapiens) (UniProt Q16832); settings: at 0.1 µM
T1 sequence (whole entry): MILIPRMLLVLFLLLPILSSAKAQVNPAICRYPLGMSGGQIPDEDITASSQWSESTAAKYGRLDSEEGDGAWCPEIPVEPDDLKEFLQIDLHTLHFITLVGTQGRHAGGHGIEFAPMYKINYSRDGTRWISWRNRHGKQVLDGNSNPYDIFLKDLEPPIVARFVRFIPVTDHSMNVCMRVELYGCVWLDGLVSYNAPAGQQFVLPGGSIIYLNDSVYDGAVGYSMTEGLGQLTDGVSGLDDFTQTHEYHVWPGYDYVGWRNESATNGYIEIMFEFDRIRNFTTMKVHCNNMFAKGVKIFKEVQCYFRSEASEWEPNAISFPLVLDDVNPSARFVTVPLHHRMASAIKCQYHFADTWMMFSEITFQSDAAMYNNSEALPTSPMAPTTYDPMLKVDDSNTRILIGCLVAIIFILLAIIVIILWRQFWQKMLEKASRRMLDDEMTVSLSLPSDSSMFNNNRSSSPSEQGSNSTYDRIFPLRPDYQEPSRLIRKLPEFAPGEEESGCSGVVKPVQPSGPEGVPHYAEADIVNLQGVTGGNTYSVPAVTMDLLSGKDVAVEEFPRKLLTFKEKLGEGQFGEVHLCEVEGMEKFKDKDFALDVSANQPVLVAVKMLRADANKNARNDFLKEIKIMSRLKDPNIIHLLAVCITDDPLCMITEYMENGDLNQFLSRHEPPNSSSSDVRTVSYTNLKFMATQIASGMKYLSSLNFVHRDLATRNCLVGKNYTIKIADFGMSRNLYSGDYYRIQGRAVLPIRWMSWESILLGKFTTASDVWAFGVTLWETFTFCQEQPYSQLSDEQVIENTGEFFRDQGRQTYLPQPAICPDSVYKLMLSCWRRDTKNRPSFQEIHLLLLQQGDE

[3] = biological target: T1, Discoidin domain-containing receptor 2 (Homo sapiens); settings: at 1 µM
[4] = biological target: Epidermal growth factor receptor (Homo sapiens) (UniProt P00533); settings: at 0.1 µM
[5] = biological target: Epidermal growth factor receptor (Homo sapiens) (UniProt P00533); settings: at 1 µM
[6] = tested on: Epidermal growth factor receptor (Homo sapiens), P00533 [L858R]; settings: at 0.1 µM
[7] = tested on: Epidermal growth factor receptor (Homo sapiens), P00533 [L858R]; settings: at 1 µM
[8] = tested on: Epidermal growth factor receptor (Homo sapiens), P00533 [L861Q]; settings: at 0.1 µM
[9] = tested on: Epidermal growth factor receptor (Homo sapiens), P00533 [L861Q]; settings: at 1 µM
[10] = tested on: Epidermal growth factor receptor (Homo sapiens), P00533 [T790M]; settings: at 0.1 µM
[11] = tested on: Epidermal growth factor receptor (Homo sapiens), P00533 [T790M]; settings: at 1 µM
[12] = tested on: Epidermal growth factor receptor (Homo sapiens), P00533 [L858R,T790M]; settings: at 0.1 µM
[13] = tested on: Epidermal growth factor receptor (Homo sapiens), P00533 [L858R,T790M]; settings: at 1 µM
[14] = biological target: Ephrin type-A receptor 2 (Homo sapiens) (UniProt P29317); settings: at 0.1 µM
[15] = biological target: Ephrin type-A receptor 2 (Homo sapiens) (UniProt P29317); settings: at 1 µM
[16] = biological target: T2, Ephrin type-A receptor 3 (Homo sapiens) (UniProt P29320); settings: at 0.1 µM
T2 sequence (whole entry): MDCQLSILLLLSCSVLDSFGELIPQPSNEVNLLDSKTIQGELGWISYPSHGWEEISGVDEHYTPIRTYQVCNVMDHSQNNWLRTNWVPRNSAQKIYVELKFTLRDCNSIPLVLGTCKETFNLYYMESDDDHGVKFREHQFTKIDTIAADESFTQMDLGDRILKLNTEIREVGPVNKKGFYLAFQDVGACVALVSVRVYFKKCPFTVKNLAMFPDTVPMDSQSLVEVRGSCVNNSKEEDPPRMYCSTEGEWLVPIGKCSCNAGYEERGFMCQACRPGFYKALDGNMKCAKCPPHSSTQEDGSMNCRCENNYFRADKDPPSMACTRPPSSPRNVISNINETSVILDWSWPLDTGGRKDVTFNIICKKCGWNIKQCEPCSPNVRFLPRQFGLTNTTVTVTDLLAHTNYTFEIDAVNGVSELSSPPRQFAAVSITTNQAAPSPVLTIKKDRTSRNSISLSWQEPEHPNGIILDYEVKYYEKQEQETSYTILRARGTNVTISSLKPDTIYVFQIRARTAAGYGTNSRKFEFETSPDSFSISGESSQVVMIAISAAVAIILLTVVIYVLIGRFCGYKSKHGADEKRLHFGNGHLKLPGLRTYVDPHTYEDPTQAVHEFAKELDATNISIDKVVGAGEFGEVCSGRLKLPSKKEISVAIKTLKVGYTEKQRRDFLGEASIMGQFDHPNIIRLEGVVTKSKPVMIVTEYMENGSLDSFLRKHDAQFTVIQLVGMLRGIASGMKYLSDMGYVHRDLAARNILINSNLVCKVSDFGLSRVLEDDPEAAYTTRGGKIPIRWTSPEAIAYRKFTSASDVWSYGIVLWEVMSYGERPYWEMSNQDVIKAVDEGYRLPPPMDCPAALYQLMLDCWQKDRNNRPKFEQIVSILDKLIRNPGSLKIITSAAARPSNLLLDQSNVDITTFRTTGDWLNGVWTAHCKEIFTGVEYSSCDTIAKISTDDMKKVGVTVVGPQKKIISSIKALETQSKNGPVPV

[17] = biological target: T2, Ephrin type-A receptor 3 (Homo sapiens); settings: at 1 µM
[18] = biological target: Ephrin type-A receptor 4 (Homo sapiens) (UniProt P54764); settings: at 0.1 µM
[19] = biological target: Ephrin type-A receptor 4 (Homo sapiens) (UniProt P54764); settings: at 1 µM
[20] = biological target: T3, Ephrin type-B receptor 2 (Homo sapiens) (UniProt P29323); settings: at 0.1 µM;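 further: reported as mean inhibition of EPHB2, from the GSK PKIS dataset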
T3 sequence (whole entry): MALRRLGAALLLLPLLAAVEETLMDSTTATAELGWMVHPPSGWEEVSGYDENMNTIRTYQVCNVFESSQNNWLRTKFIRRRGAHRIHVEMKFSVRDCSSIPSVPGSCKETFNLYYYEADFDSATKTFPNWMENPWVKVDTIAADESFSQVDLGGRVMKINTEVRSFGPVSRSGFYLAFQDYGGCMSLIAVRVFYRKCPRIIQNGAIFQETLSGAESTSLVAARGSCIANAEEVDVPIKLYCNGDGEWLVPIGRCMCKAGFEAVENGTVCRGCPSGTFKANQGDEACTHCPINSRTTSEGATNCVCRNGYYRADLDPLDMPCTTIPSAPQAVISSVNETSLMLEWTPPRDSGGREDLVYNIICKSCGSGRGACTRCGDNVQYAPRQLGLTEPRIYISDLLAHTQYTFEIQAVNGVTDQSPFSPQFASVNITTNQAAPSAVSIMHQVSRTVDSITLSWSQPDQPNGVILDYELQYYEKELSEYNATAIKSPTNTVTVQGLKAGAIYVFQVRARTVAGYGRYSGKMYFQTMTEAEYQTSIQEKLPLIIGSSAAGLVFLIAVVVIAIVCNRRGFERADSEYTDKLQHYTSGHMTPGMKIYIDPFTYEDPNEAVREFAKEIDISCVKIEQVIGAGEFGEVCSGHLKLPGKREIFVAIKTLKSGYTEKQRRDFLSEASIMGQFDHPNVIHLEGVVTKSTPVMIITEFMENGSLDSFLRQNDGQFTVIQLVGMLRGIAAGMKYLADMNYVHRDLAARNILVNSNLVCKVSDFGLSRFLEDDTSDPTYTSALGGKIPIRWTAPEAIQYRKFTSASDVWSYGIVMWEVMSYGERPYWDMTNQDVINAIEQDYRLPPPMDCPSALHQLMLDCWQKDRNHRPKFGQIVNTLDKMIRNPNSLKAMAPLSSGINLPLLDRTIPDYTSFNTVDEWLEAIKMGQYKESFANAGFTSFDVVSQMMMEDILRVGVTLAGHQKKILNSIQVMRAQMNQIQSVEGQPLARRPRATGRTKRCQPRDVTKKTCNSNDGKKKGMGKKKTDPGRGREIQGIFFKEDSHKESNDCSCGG

Ephrin type-A receptor 2 (Homo sapiens), sequence (P29317 whole entry): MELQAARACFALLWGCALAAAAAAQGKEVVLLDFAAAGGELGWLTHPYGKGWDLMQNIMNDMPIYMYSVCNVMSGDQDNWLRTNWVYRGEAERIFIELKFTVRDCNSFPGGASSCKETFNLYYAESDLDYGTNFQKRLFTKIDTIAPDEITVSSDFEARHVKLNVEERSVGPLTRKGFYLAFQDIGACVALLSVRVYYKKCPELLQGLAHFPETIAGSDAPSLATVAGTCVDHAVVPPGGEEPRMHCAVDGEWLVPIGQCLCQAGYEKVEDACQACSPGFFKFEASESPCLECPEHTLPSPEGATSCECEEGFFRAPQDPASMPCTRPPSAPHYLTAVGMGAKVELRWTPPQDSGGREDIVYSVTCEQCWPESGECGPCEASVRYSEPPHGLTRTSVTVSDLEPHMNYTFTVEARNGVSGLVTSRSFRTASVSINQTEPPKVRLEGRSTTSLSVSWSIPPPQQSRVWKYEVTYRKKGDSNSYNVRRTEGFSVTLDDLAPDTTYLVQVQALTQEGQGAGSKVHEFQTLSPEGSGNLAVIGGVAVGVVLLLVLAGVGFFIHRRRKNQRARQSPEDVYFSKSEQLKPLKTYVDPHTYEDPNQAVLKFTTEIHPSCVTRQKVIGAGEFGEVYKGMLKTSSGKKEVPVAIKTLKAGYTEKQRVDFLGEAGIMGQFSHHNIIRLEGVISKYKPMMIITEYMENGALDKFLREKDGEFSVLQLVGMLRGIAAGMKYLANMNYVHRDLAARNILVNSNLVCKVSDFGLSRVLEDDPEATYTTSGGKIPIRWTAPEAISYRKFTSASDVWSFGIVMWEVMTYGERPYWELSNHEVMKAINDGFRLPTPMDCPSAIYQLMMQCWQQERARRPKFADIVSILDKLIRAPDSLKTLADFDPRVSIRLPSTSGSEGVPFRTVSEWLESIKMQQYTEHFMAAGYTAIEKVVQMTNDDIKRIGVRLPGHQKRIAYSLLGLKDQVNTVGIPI
Epidermal growth factor receptor (Homo sapiens), P00533 [T790M], sequence (P00533 whole entry T790M): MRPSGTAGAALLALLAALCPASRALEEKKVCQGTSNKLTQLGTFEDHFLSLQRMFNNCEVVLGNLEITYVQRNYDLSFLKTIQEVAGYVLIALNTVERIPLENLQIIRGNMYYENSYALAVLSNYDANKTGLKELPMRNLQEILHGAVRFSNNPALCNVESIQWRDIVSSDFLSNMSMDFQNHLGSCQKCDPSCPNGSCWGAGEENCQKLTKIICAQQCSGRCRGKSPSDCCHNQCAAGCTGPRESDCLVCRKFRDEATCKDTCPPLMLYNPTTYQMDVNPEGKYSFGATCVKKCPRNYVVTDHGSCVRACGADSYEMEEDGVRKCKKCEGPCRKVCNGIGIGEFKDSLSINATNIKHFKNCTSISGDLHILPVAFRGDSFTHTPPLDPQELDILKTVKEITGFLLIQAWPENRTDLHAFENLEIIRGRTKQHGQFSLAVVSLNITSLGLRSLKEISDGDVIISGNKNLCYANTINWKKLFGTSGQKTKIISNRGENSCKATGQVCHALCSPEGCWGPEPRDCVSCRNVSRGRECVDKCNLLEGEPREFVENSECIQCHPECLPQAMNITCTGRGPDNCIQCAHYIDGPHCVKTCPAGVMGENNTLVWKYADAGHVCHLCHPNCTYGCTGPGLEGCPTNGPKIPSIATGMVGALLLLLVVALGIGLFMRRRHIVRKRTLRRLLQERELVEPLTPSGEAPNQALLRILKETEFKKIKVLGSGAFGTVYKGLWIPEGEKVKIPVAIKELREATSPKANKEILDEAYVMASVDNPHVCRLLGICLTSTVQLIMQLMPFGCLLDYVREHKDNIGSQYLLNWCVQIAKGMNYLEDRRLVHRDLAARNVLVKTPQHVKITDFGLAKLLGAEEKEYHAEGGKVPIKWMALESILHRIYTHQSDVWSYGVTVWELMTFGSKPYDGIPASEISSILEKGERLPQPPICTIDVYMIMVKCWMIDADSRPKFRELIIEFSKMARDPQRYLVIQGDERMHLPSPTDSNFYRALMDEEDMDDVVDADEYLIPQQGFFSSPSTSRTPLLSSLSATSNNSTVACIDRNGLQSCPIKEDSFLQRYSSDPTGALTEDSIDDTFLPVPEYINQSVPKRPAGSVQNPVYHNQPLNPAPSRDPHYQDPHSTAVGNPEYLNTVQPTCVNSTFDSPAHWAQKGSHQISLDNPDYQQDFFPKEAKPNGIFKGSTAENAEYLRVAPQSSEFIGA
Epidermal growth factor receptor (Homo sapiens), P00533 [L858R,T790M], sequence (P00533 whole entry T790M/L858R, looked up): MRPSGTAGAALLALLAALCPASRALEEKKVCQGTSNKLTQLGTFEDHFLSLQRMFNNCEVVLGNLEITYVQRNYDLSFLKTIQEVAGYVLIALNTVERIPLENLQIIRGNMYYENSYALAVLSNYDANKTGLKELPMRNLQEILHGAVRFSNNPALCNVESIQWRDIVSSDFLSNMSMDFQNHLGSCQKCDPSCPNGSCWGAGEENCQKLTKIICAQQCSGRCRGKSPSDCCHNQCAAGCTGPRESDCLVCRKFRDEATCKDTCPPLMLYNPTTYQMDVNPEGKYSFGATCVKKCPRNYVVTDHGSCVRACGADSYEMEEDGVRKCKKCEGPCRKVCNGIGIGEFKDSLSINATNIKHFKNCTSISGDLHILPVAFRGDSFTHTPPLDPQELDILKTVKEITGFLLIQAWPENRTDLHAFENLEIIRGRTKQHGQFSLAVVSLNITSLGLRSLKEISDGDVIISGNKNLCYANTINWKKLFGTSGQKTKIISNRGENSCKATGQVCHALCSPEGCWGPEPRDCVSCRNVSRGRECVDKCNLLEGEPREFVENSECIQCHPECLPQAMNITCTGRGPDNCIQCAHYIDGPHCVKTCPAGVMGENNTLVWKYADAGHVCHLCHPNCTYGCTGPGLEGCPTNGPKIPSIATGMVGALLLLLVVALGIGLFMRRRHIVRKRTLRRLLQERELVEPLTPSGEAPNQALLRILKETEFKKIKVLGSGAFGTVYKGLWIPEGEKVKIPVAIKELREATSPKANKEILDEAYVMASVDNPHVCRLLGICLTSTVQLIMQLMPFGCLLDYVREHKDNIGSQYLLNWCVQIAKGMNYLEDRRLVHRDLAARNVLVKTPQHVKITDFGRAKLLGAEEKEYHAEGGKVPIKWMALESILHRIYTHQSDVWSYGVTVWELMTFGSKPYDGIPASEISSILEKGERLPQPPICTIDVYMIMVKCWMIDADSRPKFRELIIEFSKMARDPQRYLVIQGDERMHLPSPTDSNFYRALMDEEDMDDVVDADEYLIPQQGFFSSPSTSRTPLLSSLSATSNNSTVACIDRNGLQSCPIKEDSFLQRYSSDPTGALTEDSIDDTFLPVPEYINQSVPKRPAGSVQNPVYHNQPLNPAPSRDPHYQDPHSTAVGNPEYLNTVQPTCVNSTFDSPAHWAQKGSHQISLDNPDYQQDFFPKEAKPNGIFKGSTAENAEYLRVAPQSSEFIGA
Ephrin type-A receptor 4 (Homo sapiens), sequence (P54764 whole entry): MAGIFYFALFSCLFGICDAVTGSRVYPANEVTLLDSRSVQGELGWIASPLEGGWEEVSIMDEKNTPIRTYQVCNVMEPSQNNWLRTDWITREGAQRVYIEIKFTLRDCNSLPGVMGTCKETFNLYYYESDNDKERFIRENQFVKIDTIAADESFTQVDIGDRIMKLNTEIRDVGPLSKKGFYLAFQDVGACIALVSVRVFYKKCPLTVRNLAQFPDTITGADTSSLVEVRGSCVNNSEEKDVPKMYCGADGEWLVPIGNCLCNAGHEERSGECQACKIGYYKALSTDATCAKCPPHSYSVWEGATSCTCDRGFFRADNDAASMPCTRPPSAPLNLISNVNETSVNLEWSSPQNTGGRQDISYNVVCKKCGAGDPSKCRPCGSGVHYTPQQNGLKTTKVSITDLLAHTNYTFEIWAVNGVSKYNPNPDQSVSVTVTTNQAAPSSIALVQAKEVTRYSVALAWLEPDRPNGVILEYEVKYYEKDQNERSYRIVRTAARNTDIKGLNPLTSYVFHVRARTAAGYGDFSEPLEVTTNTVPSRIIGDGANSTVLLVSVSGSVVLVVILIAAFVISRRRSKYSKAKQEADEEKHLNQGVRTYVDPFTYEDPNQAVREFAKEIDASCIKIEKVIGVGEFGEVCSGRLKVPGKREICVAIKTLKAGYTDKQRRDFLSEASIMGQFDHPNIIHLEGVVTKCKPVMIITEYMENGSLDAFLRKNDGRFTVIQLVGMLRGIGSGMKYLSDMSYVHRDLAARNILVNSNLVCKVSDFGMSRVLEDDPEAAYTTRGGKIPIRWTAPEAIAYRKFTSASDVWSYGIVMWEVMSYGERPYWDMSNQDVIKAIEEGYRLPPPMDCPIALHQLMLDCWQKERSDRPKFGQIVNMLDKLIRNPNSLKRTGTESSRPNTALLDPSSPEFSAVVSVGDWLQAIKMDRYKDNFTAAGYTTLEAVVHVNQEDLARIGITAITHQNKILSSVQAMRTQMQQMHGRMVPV
Tyrosine-protein kinase CSK (Homo sapiens), sequence (P41240 2-450 limits assumed): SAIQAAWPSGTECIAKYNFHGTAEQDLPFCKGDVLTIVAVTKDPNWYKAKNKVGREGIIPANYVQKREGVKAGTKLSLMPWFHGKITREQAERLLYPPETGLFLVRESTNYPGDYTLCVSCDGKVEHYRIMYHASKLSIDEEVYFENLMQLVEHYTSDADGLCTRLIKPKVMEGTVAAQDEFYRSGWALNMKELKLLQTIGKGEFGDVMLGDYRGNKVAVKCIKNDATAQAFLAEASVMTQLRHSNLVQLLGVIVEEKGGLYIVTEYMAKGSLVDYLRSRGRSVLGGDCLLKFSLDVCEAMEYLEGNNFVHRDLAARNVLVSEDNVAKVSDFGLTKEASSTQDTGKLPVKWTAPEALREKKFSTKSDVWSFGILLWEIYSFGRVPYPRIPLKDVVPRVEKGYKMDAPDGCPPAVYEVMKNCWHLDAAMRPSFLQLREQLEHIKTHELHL

| Structure (SMILES) | inhibition [1] [%] | inhibition [2] [%] | inhibition [3] [%] | inhibition [4] [%] | inhibition [5] [%] | inhibition [6] [%] | inhibition [7] [%] | inhibition [8] [%] | inhibition [9] [%] | inhibition [10] [%] | inhibition [11] [%] | inhibition [12] [%] | inhibition [13] [%] | inhibition [14] [%] | inhibition [15] [%] | inhibition [16] [%] | inhibition [17] [%] | inhibition [18] [%] | inhibition [19] [%] | inhibition [20] [%] |
| --- | --- | --- | --- | --- | --- | --- | --- | --- | --- | --- | --- | --- | --- | --- | --- | --- | --- | --- | --- | --- |
| COc1cc(Nc2ncc3c(C)nc(-c4cccc(C(F)(F)F)c4)n3n2)cc(OC)c1OC | 12.9 | 0.31 | 0.73 | -0.06 | 0.98 | 4.13 | 4.89 | 2.74 | 8.43 | 1.49 | 5.56 | -1.07 | 5.23 | 4.32 | 17.5 | 6.02 | 10.7 | 22.4 | 56.1 | 17.1 |
| O=C(Nc1n[nH]c2nc(-c3ccco3)ccc12)C1CC1 | 4.82 | 5.94 | 7.53 | 2.44 | 4.53 | -0.69 | 4.35 | 1.04 | 1.77 | 0.31 | -1.02 | 0.52 | -1.34 | -1.58 | 2.15 | 1.58 | 2.28 | 6.1 | 7.98 | 6.87 |
| NS(=O)(=O)c1ccc(N/N=C2\C(=O)Nc3ccc(C(=O)NCCCn4ccnc4)cc32)cc1 | 6.51 | 0.72 | 1.93 | 3.44 | 5.59 | 0.2 | 6.95 | 1.73 | 5.08 | 2.53 | 5.05 | 1.54 | 4.72 | 0.32 | 2.41 | 1.95 | 4.65 | 9.78 | 18.2 | 5.33 |
| O=C(Nc1n[nH]c2nc(-c3ccc(O)cc3)c(Br)cc12)C1CC1 | 10.9 | 2.17 | 4.12 | 5.76 | 6.97 | 5.48 | 9.71 | 6.22 | 7.61 | 4.95 | 5.37 | 6.72 | 8.16 | 4.79 | 24.2 | 8.45 | 14 | 15.2 | 39.2 | 11.9 |
| Fc1ccc(-c2nc3n(c2-c2ccncc2)CCS3)cc1 | 4.61 | 2.36 | 4.83 | 0.92 | 3.39 | 5.61 | 14.5 | 2.5 | 1.57 | 1.65 | 0.86 | 1.02 | 1.42 | -3.82 | -3.6 | -0.22 | -0.79 | 6.24 | 3.74 | 3.72 |
| COc1cccc(-n2cnc3c(N/N=C/c4ccncc4)ncnc32)c1 | 7.17 | -0.19 | 1.99 | 2.02 | 8.31 | 5.72 | 30.8 | 1.61 | 10.6 | -0.92 | 5.78 | -1.35 | 6.65 | -0.82 | 0.55 | -3.39 | -0.79 | 3.18 | 25.6 | 2.42 |
